In ChEMBL document CHEMBL1857833, “Screening and optimization of specific chemical series against human African Trypanosomiasis (HAT)”:
Out of some 4,400 compounds screened, about 390 (8.9%) showed an effect of 50% or more. The sample holds strong results, similar compounds and a random draw of the others, so the mix is not that of the screen.

These compounds were tested on Trypanosoma brucei (assay: DNDI: Inhibition of Human African Trypanosomiasis, SBRI 427, in vitro at 2 ug.mL-1).
Format: functional

SMILES	% inhibition [%]
O/N=C(\NCc1ccccc1)c1cccnc1Oc1cc(Cl)ccc1Cl	100
CCOc1ccccc1Oc1ncccc1/C(=N\O)NCc1ccncc1	0
CC(C)c1ccc(Oc2ncccc2/C(=N/O)NCC2CCCO2)cc1 (stereo unspecified)	98
CC1CC(C)CN(/C(=N\O)c2cccnc2Oc2ccccc2)C1 (stereo unspecified)	10
COC(=O)C1CCN(/C(=N\O)c2cccnc2Oc2ccccc2OC)CC1	15
CCN(CCC#N)Cc1coc(-c2ccc(C(F)(F)F)cc2)n1	-3
C=CCc1ccc(Oc2nc(C)ccc2/C(=N/O)NCc2ccco2)c(OC)c1	63
COc1ccccc1CN/C(=N\O)c1ccc(C)nc1Oc1ccc(F)c(Cl)c1	11
C=CCc1ccc(Oc2cc(/C(=N/O)NCc3cccc(OC)c3)ccn2)c(OC)c1	35
CCOc1ccccc1CN/C(=N\O)c1ccnc(Oc2ccc(Cl)cc2)c1	7
COc1ccc(Oc2cc(/C(=N/O)N3CCN(c4ccccc4)CC3)ccn2)cc1	22
FC(F)(F)c1ccc(CNCc2coc(-c3cccs3)n2)cc1	-6
CCC(CC)N/C(=N\O)c1cccnc1OCC1CCCCC1	98
Brc1ccc(-c2nc(CNC34C[C@H]5C[C@@H](C3)C[C@@H](C4)C5)co2)cc1	62
Cc1ccc(Oc2ncccc2/C(=N/O)N2CCC3CCCCC3C2)c2c1CCC2 (stereo unspecified)	-7
Cc1cc(Oc2ccc(/C(=N/O)NCc3ccccc3)cn2)cc(C(C)C)c1	14
COc1ccc(Oc2cc(/C(=N/O)Nc3ccccc3)ccn2)cc1	15
COCC(C)N/C(=N\O)c1cccnc1Oc1cccc(C(F)(F)F)c1 (stereo unspecified)	1
CSc1ccc(Oc2cc(/C(=N/O)NC3CCCCC3)ccn2)cc1	21
c1csc(-c2nc(CNC3CCCC3)co2)c1	-11
O/N=C(\NC1CCCCC1)c1ccnc(Oc2ccc(F)c(Cl)c2)c1	88
O/N=C(\NC1CCCC1)c1cccnc1Oc1c(F)cccc1F	100

SMILES	% inhibition [%]
Fc1ccc(-c2nc(Cn3ncc4c3CCCC4)co2)cc1	1
O/N=C(\NCc1ccccc1F)c1ccc(Oc2ccc(Cl)cc2)nc1	-6
Cc1cc(C)cc(Oc2ccc(/C(=N/O)Nc3ccccc3)cn2)c1	0
COc1cc(C)ccc1Oc1nc(C)ccc1/C(=N/O)NCc1c(F)cccc1F	95
Clc1ccccc1-c1nc(CNC2CCN(Cc3ccccc3)CC2)co1	20
O/N=C(\NCc1cccs1)c1cccnc1OCc1ccccc1	10
Fc1ccc(-c2nc(CNCc3ccncc3)co2)cc1	-3
Cc1ccc(Oc2ncccc2/C(=N/O)NCc2cccnc2)c2c1CCC2	6
FC(F)(F)Oc1ccc(-c2nc(CNCc3ccccc3OC(F)(F)F)co2)cc1	-17
c1ccc2c(-c3nc(CNCCCN4CCCC4)co3)cccc2c1	93
CC1CCCC(C)N1/C(=N\O)c1ccnc(Oc2ccc(F)c(Cl)c2)c1 (stereo unspecified)	9
CCN(Cc1ccccc1)Cc1coc(-c2ccccc2)n1	9
Cc1ccc(/C(=N/O)N2CCC=N2)c(Oc2cccc(F)c2)n1	21
COc1cccc(N2CCN(Cc3coc(-c4ccc(F)cc4)n3)CC2)c1	-1
CCOc1ccc(Oc2cc(/C(=N/O)NCC(C)(C)C)ccn2)cc1	43
Cc1ccc(Oc2cc(/C(=N/O)NCc3ccccc3C)ccn2)c(C)c1	42
Cc1ccc(Oc2ncccc2/C(=N/O)N2CCCC2)c2c1CCC2	-1
O=C(c1ccco1)N1CCN(Cc2coc(-c3ccc(Cl)cc3Cl)n2)CC1	21
Cc1ccc(/C(=N/O)NC2CCC(C)CC2)c(Oc2c(F)c(F)cc(F)c2F)n1 (stereo unspecified)	22
COc1ccc(-c2nc(CN3CCN(c4ccccc4OC)CC3)co2)cc1	13
CCN(Cc1coc(-c2ccc(F)cc2)n1)c1ccc2c(c1)OCO2	-2
COc1cccc(-c2nc(CNc3ccc(C(C)=O)cc3)co2)c1	18

SMILES	% inhibition [%]
COc1cc(-c2nc(CN3CCN(Cc4ccc5c(c4)OCO5)CC3)co2)cc(OC)c1OC	-1
CCN(Cc1coc(-c2cccc3ccccc23)n1)c1ccc2c(c1)OCO2	29
N/C(=N/O)c1cccnc1Oc1ccc2ccccc2c1	-3
Cc1cccc(Oc2ncccc2/C(=N/O)N2CCOCC2)c1C	10
Cc1ccc(Oc2ncccc2/C(=N/O)NCC2CC2)c2c1CCC2	99
CC(C)c1ccc(Oc2ncccc2/C(=N/O)NC2CCc3ccccc32)cc1 (stereo unspecified)	100
CC(C)(C)CN/C(=N\O)c1cccnc1Oc1c(F)cccc1F	100
CSc1ccccc1Oc1ncccc1/C(=N/O)NC1CCCC1	99
CCc1ccc(Oc2ccc(/C(=N/O)NCc3c(F)cccc3F)cn2)cc1	22
COC[C@H]1CCCN1Cc1coc(-c2cccc(F)c2)n1	0
CN(Cc1coc(-c2ccc(C(F)(F)F)cc2)n1)Cc1ccco1	18
Cc1ccc(/C(=N/O)NCCN2CCCC2)c(Oc2ccc(F)cc2)n1	91
CN(Cc1coc(-c2ccco2)n1)C1CCCCC1	11
O/N=C(\NCc1ccncc1)c1cccnc1Oc1ccc2oc3ccccc3c2c1	10
Clc1ccc(-c2nc(CNCc3ccncc3)co2)c(Cl)c1	9
CC(NCc1coc(-c2ccc(C(F)(F)F)cc2)n1)c1ccccc1 (stereo unspecified)	2
Cc1ccccc1-c1nc(CNCCN2CCOCC2)co1	6
COc1cccc(CN/C(=N\O)c2cccnc2Oc2ccc(Cl)cc2)c1	98
O/N=C(/c1ccnc(Oc2ccc(F)c(Cl)c2)c1)N1CCN(c2ccc(F)cc2)CC1	34
Cc1ccccc1CN/C(=N\O)c1ccnc(Oc2cccc3cccnc23)c1	43
CCOc1ccc(-c2nc(CNCCCN(C)c3ccccc3)co2)cc1	42
CN(/C(=N\O)c1cccnc1OCc1ccccc1F)c1ccccc1	98

SMILES	% inhibition [%]
Cc1ccc2cccc(Oc3cc(/C(=N/O)NCc4cccs4)ccn3)c2n1	6
Cc1cc(C)cc(Oc2ccc(/C(=N/O)NC3CCN(Cc4ccccc4)C3)cn2)c1 (stereo unspecified)	-11
COCC(C)N/C(=N\O)c1cccnc1Oc1ccc(C)c2c1CCC2 (stereo unspecified)	12
O/N=C(\NCc1ccccn1)c1cccnc1Oc1cc(Cl)ccc1Cl	0
Cc1ccc(/C(=N/O)N2CCCc3ccccc32)c(Oc2ccc(F)c(F)c2)n1	21
COc1cc(CNCc2coc(-c3ccc(O)cc3)n2)cc(OC)c1	8
O/N=C(\NCc1cccnc1)c1cccnc1OCc1ccccc1F	4
CC(C)COc1ncccc1/C(=N/O)NCC1CCCO1 (stereo unspecified)	6
COc1ccc(N(C)Cc2coc(-c3ccc(C(F)(F)F)cc3)n2)cc1	2
Fc1ccc(-c2nc(CNC3CCCCC3)co2)cc1	8
Cc1ccc(-c2nc(CNC(C)CC(C)C)co2)cc1 (stereo unspecified)	4
Cc1ccc(/C(=N/O)NCC2CCCO2)c(Oc2ccc(F)c(Cl)c2)n1 (stereo unspecified)	42
CC1(C)Cc2cccc(Oc3ccc(/C(=N/O)NCC4CCCCC4)cn3)c2O1	34
Cc1ccc(N(C)Cc2coc(-c3cccc4ccccc34)n2)cc1	6
CCCN(CC)Cc1coc(-c2cccc(OCC)c2)n1	20
Cc1cc(Oc2nc(C)ccc2/C(N)=N/O)cc(C(C)C)c1	55
Cc1nccn1/C(=N\O)c1ccnc(Oc2ccc(Cl)cc2)c1	5
Cc1ccc(Oc2nc(C)ccc2/C(=N/O)NCc2c(F)cccc2F)c(C)c1	-3
CC1CCC(N/C(=N\O)c2ccc(Oc3cccc4ccccc34)nc2)CC1 (stereo unspecified)	19
Cc1ccc(/C(=N/O)NCc2ccccn2)c(OCc2ccccn2)n1	-11
O/N=C(/c1cccnc1Oc1ccccc1Cl)N1CCN(c2ccc(F)cc2)CC1	3
COCCN(/C(=N\O)c1ccc(C)nc1Oc1ccc(SC)c(C)c1)C(C)C	9

SMILES	% inhibition [%]
O/N=C(/c1cccnc1Oc1cccc(C(F)(F)F)c1)N1CCN(C2CCCC2)CC1	85
CSCCN/C(=N\O)c1cccnc1Oc1cccc2ccccc12	11
c1ccc(-c2nc(CNCC3CC3)co2)cc1	28
CCCCN(CCCC)CCCNCc1coc(-c2ccc(F)cc2)n1	1
COCC(C)N/C(=N\O)c1ccc(C)nc1Oc1cccc(F)c1 (stereo unspecified)	20
CC(C)(C)c1ccc(CNCc2coc(-c3ccc(O)cc3)n2)cc1	36
CC(NCc1coc(-c2cccc(F)c2)n1)C(C)(C)C (stereo unspecified)	8
CCOc1ccccc1-c1nc(Cn2ccnc2CC)co1	-1
Cc1cc(N/C(=N\O)c2ccc(C)nc2Oc2ccc3oc4ccccc4c3c2)on1	20
Brc1ccccc1-c1nc(CNCCCn2ccnc2)co1	2
Cc1ccc(C(C)C)c(Oc2cc(/C(=N/O)N3C(C)CCC3C)ccn2)c1 (stereo unspecified)	8
CC(C)COc1ncccc1/C(=N/O)NC1CCN(Cc2ccccc2)C1 (stereo unspecified)	-2
CCOc1ccccc1-c1nc(CN(C)C2CCCCC2)co1	13
Cc1ccc(Oc2nc(C)ccc2/C(N)=N/O)c(C)c1	11
Cc1ccc(/C(=N/O)N2CCCCC2)c(Oc2cc(Cl)ccc2Cl)n1	33
O/N=C(/c1ccc(Oc2cccc3ccccc23)nc1)N1CCCCCC1	25
CCOc1ccccc1CN/C(=N\O)c1ccc(C)nc1Oc1cc(Cl)ccc1Cl	26
CCN(CCC#N)Cc1coc(-c2ccc(Cl)cc2Cl)n1	8
